This is an account of results in PubChem BioAssay (EPA / NIEHS).

Structures are written as SMILES. Calls of active or inactive are those of the source. The calls were made as follows: active = hit-call score of the fitted dose curve at least 0.9, where 1 is the maximum; inactive = score below 0.9.

Experiment [1] is described as follows: BSK_CASM3C_SRB: Viability Assessment in the BioMAP Diversity Plus: CASM3C Assay (AID 2283050).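 Also: total protein by SRB staining as cytotoxicity measure in parallel cultures.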 The following applies: primary human coronary artery smooth muscle cells.
Read-out in experiment [2]: Tissue Factor, F3 (gene 2152)
As to the kind of experiment: BSK_CASM3C_TissueFactor: BioMAP Diversity Plus: CASM3C Assay for Tissue Factor Biomarker Activity (AID 2283052).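 Also: cell surface tissue factor protein level read by ELISA.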 The following applies: primary human coronary artery smooth muscle cells; actives raise or lower the signal.

Read-out in experiment [3]: Interferon-gamma inducible Protein 10 (IP10), CXCL10 (gene 3627)
Put plainly: BSK_hDFCGF_IP10: BioMAP Diversity Plus: hDFCGF Assay for Interferon-gamma inducible Protein 10 (IP10) Biomarker Activity (AID 2283053). The following applies: primary human foreskin fibroblasts; actives raise or lower the signal. The gist of the method:
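ELISA read-out of IP-10 (CXCL10) from primary human skin fibroblasts, 24 h after compound addition. Gain or loss of signal versus DMSO baseline, bidirectional curve fitting.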

Read-out in experiment [4]: Epidermal growth factor receptor (EGFR), EGFR (gene 1956)
As to the kind of experiment: BSK_hDFCGF_EGFR: BioMAP Diversity Plus: hDFCGF Assay for Epidermal growth factor receptor (EGFR) Biomarker Activity (AID 2283057). Particulars: primary human foreskin fibroblasts; actives raise or lower the signal. In short, it runs like this: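 ELISA readout of EGFR on human dermal fibroblasts (primary foreskin cells), 24 h post-dosing; bidirectional curve fit vs DMSO baseline, gain or loss of signal scored.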

Read-out in experiment [5]: Interleukin-8 (IL8), CXCL8 (gene 3576)
Put plainly: BSK_hDFCGF_IL8: BioMAP Diversity Plus: hDFCGF Assay for Interleukin-8 (IL8) Biomarker Activity (AID 2283058). The following applies: primary human foreskin fibroblasts; actives raise or lower the signal. In short, it runs like this: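 Fibroblast monolayers (human foreskin, hDFCGF) received test chemical for 24 h before ELISA detection of IL-8; either increases or decreases relative to DMSO count as activity.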

A short description of experiment [6]: BSK_hDFCGF_Proliferation: Cell Proliferation Assessment in the BioMAP Diversity Plus: hDFCGF Assay (AID 2283059).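 Also: curves fitted for both rise and fall of signal versus DMSO baseline.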 Particulars: primary human foreskin fibroblasts. In short, it runs like this: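 This proliferation readout used SRB total-protein staining of human foreskin fibroblasts […], normalized to DMSO with bidirectional curve fitting.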

A short description of experiment [7]: BSK_hDFCGF_SRB: Viability Assessment in the BioMAP Diversity Plus: hDFCGF Assay (AID 2283061).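 Also: cells exposed to compound for 24 h before the read.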 The following applies: primary human foreskin fibroblasts. In short, it runs like this:
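SRB-based viability read on primary human skin fibroblasts at 24 h: TCA fixation, 0.1% dye, 560 nm. Gain or loss of signal is fitted against the DMSO negative control.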

Read-out in experiment [8]: TIMP metallopeptidase inhibitor 1 (TIMP1), TIMP1 (gene 7076)
Put plainly: BSK_hDFCGF_TIMP1: BioMAP Diversity Plus: hDFCGF Assay for TIMP metallopeptidase inhibitor 1 (TIMP1) Biomarker Activity (AID 2283062). Particulars: primary human foreskin fibroblasts; actives raise or lower the signal. The gist of the method: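 Bidirectional curve fitting against DMSO baseline yielded this endpoint, based on ELISA detection of TIMP-1 in primary human foreskin fibroblasts exposed to compound for 24 h.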

Read-out in experiment [9]: Matrix Metallopeptidase 1 (MMP1), MMP1 (gene 4312)
Put plainly: BSK_hDFCGF_MMP1: BioMAP Diversity Plus: hDFCGF Assay for Matrix Metallopeptidase 1 (MMP1) Biomarker Activity (AID 2283064). Particulars: primary human foreskin fibroblasts; actives raise or lower the signal. The gist of the method:
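ELISA read-out of MMP1 from human foreskin fibroblasts (primary skin cells), 24 h post-dose. Gain or loss of signal was fitted bidirectionally versus DMSO negative control; cytotoxicity was checked by SRB in parallel cultures.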

Read-out in experiment [10]: Vascular cell adhesion molecule 1 (VCAM1), VCAM1 (gene 7412)
Put plainly: BSK_hDFCGF_VCAM1: BioMAP Diversity Plus: hDFCGF Assay for Vascular cell adhesion molecule 1 (VCAM1) Biomarker Activity (AID 2283065).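 As to AC50: VCAM-1 protein level quantified by ELISA after 24 h chemical exposure.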 The following applies: primary human foreskin fibroblasts; actives raise or lower the signal. In short, it runs like this: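 Measured after 24 h chemical treatment of primary human skin fibroblasts, VCAM-1 was detected by ELISA and concentration-response analysed in both directions versus DMSO vehicle.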

Read-out in experiment [11]: Interferon-gamma inducible Protein 10 (IP10), CXCL10 (gene 3627)
As to the kind of experiment: BSK_KF3CT_IP10: BioMAP Diversity Plus: KF3CT Assay for Interferon-gamma inducible Protein 10 (IP10) Biomarker Activity (AID 2283068). The following applies: primary human keratinocytes with fibroblasts; actives raise or lower the signal. The gist of the method: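 Signal is secreted/surface IP-10 by ELISA in a human primary skin co-culture of keratinocytes and foreskin fibroblasts, taken 24 h post-dosing; DMSO served as negative control.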

Read-out in experiment [12]: Transforming growth factor beta 1 (TGFb1), TGFB1 (gene 7040)
Put plainly: BSK_KF3CT_TGFb1: BioMAP Diversity Plus: KF3CT Assay for Transforming growth factor beta 1 (TGFb1) Biomarker Activity (AID 2283072). The following applies: primary human keratinocytes with fibroblasts; actives raise or lower the signal. In short, it runs like this: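 Read-out: ELISA for TGF-b1 in keratinocyte/foreskin fibroblast human skin co-culture, 24 h after dosing; bidirectional curve fit vs DMSO baseline; gain or loss of signal scored.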

Read-out in experiment [13]: urokinase plasminogen activator (uPA), PLAU (gene 5328)
Put plainly: BSK_KF3CT_uPA: BioMAP Diversity Plus: KF3CT Assay for urokinase plasminogen activator (uPA) Biomarker Activity (AID 2283075). The following applies: primary human keratinocytes with fibroblasts; actives raise or lower the signal. The gist of the method: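 Skin co-culture (keratinocytes + foreskin fibroblasts), human primary; 24 h post-dose; uPA by ELISA; gain/loss fit vs DMSO baseline.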

Read-out in the next experiment: CD40, CD40 (gene 958)
As to the kind of experiment: BSK_LPS_CD40: BioMAP Diversity Plus: LPS Assay for CD40 Biomarker Activity (AID 2283076). The following applies: primary human HUVEC with PBMC; actives raise or lower the signal. The gist of the method: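 Using a multiplexed primary human co-culture (umbilical vein endothelium plus PBMC), CD40 was read by ELISA 24 h after dosing, with cytotoxicity tracked by sulforhodamine B staining of parallel cultures and activity fitted bidirectionally versus DMSO.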

Read-out in experiment [14]: E-selectin (Homo sapiens) (UniProt P16581)
Put plainly: BSK_LPS_Eselectin: BioMAP Diversity Plus: LPS Assay for Eselectin Biomarker Activity (AID 2283077). The following applies: primary human HUVEC with PBMC; actives raise or lower the signal. The gist of the method: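 Dose chemical onto LPS-driven HUVEC/PBMC co-culture; after 24 h, run ELISA for E-selectin; fit up- and down-going responses relative to DMSO control.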

Read-out in experiment [15]: Interleukin-8 (IL8), CXCL8 (gene 3576)
As to the kind of experiment: BSK_LPS_IL8: BioMAP Diversity Plus: LPS Assay for Interleukin-8 (IL8) Biomarker Activity (AID 2283078). The following applies: primary human HUVEC with PBMC; actives raise or lower the signal. In short, it runs like this:
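In this LPS system, chemical-treated human umbilical vein endothelium/PBMC co-cultures were harvested at 24 h for IL-8 ELISA.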

Experiment [16] in a line: BSK_LPS_SRB: Viability Assessment in the BioMAP Diversity Plus: LPS Assay (AID 2283079).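 Also: total protein by sulforhodamine B absorbance as a cytotoxicity measure; measured one day after compound addition; fitted in both directions against DMSO so loss or gain of signal counts.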 Particulars: primary human HUVEC with PBMC. In short, it runs like this: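 Cytotoxicity endpoint in human endothelial–PBMC co-culture: 24 h exposure, then SRB (0.1%) staining, 560 nm read.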
Read-out in experiment [17]: Interleukin-1 alpha (IL1a), IL1A (gene 3552)
Put plainly: BSK_LPS_IL1a: BioMAP Diversity Plus: LPS Assay for Interleukin-1 alpha (IL1a) Biomarker Activity (AID 2283080). The following applies: primary human HUVEC with PBMC; actives raise or lower the signal. The gist of the method: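 Primary human HUVEC and PBMC co-culture stimulated with LPS is dosed and harvested at 24 h. Both increases and decreases in ELISA-measured IL-1a are scored relative to DMSO.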

Read-out in experiment [18]: Monocyte Chemoattractant Protein-1 (MCP1), CCL2 (gene 6347)
Put plainly: BSK_LPS_MCP1: BioMAP Diversity Plus: LPS Assay for Monocyte Chemoattractant Protein-1 (MCP1) Biomarker Activity (AID 2283081).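 As to AC50: secreted MCP-1 protein quantified by ELISA in culture supernatant.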 The following applies: primary human HUVEC with PBMC; actives raise or lower the signal. The gist of the method: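 Values derive from bidirectional fitting against DMSO of ELISA-measured MCP-1 in a human primary endothelial and mononuclear cell co-culture, 24 h after chemical addition under LPS activation.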

Experiment [19] is described as follows: BSK_LPS_PGE2: BioMAP Diversity Plus: LPS Assay for Prostaglandin E2 (PGE2) Biomarker Activity (AID 2283082).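 As to AC50: secreted prostaglandin E2 measured by ELISA in LPS-stimulated co-culture.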 Particulars: primary human HUVEC with PBMC; actives raise or lower the signal. In short, it runs like this:
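ELISA read-out of PGE2 from human umbilical vein endothelial cells co-cultured with peripheral blood mononuclear cells under LPS, 24 h post-dose. Gain or loss of signal scored relative to DMSO baseline.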

E-selectin (Homo sapiens), sequence (P16581 whole entry, looked up): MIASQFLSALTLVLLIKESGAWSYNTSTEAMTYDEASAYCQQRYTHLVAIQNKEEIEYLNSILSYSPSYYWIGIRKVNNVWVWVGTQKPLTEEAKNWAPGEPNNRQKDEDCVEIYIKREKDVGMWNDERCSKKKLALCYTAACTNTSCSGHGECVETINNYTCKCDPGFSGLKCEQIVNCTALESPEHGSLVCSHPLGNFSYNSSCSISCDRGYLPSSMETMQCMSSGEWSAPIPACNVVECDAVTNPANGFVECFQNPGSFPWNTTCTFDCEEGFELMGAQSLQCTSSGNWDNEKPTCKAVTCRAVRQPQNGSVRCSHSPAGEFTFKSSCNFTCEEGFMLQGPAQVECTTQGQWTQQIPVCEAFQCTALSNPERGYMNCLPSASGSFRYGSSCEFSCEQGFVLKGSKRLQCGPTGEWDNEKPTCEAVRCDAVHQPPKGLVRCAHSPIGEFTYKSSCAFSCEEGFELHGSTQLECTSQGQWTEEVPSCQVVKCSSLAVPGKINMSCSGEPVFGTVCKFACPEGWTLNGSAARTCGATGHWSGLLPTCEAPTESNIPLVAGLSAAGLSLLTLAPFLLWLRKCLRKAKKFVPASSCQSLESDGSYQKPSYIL

As to `Oc1cc(Cl)ccc1Cl`, the result in experiment [1], in experiment [2], in [3], in experiment [4], in experiment [5] and in experiment [6] was inactive. For the same molecule, the outcome in experiment [7], in [8], in experiment [9], in experiment [10], in [11] and in [12] was inactive. Besides, the outcome was “inactive” in experiment [13]; “inactive” in the experiment with CD40, CD40 (gene 958); “inactive” in experiment [14]; “inactive” in [15]; “inactive” in experiment [16]; “inactive” in experiment [17]. Besides, the outcome in experiment [18] and in [19] was inactive.

Consider `O=P1(NCCCl)OCCCN1CCCl` (centres undefined), for which the outcome in experiment [1], in [2], in [3], in experiment [4], in experiment [5] and in experiment [6] was inactive. The outcome in experiment [7], in [8], in [9], in [10], in experiment [11] and in [12] was inactive. For the same molecule, the outcome was “inactive” in experiment [13]; “inactive” with CD40, CD40 (gene 958); “inactive” in experiment [14]; “inactive” in experiment [15]; “inactive” in experiment [16]; “inactive” in experiment [17]. For the same molecule, the outcome in experiment [18] and in experiment [19] was inactive.

Take `CC(C)(c1cc(Cl)c(O)c(Cl)c1)c1cc(Cl)c(O)c(Cl)c1`: the AC50 is 31.6 µM (active) in experiment [1]; 10.9 µM (active) in experiment [2]; 11.5 µM (active) in [3]; 28.5 µM (active) in experiment [5]; 7.69 µM (active) in experiment [6]; 16.5 µM (active) in experiment [7]. Besides, the AC50 in experiment [8] is 11 µM (active); in experiment [9] it was 11.1 µM (active); in [10], 10.5 µM (active); in experiment [11], 7.37 µM (active); in [12], 5.27 µM (active); in [13], 9.27 µM (active). The AC50 is 17.3 µM (active) with CD40, CD40 (gene 958); 32.5 µM (active) in experiment [15]; 31.7 µM (active) in [16]; 31.5 µM (active) in [17]; 31.3 µM (active) in [18]; 22.9 µM (active) in [19]. The result in [4] was inactive.

`CC(C)CCCCCCCOP(=O)(Oc1ccccc1)Oc1ccccc1`: the AC50 in experiment [1] was 20 µM (active); in [3], 9.26 µM (active); in experiment [4], 3.97 µM (active); in [5], 25.7 µM (active); in experiment [6], 3.16 µM (active); in experiment [7], 8.83 µM (active). Further, the AC50 was 12.8 µM (active) in experiment [8]; 20 µM (active) in experiment [9]; 5.85 µM (active) in [10]; 30.3 µM (active) in [11]; 20 µM (active) in experiment [12]; 20 µM (active) in [13]. For the same molecule, the AC50 with CD40, CD40 (gene 958) was 11.3 µM (active); in experiment [14] it was 23 µM (active); in [16] it was 23.7 µM (active); in [17] it was 27.3 µM (active); in experiment [18], 20 µM (active); in [19], 13.6 µM (active). Besides, the outcome in experiment [2] and in experiment [15] was inactive.

What is called AC50 is the concentration at which the activity in the assay is half-maximal.
